Test results from PubChem BioAssay AID651784 (National Center for Advancing Translational Sciences (NCATS), 2012).
Results filed as inconclusive are left out. The source made the active and inactive calls. Calls come from the whole dose curve; as a rule, active = well fitted inhibition curve with a large enough effect; inconclusive = small, poorly fitted or top-dose-only effect; inactive = no such curve, though single readings can be large or run the other way.

Assay: Acumen qHTS Assay for Inhibitors of the mTORC1 Signaling Pathway in MEF (Tsc2-/-, p53-/-) Cells: Hit Validation;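 note: phospho-rpS6 Ser235/236 immunofluorescence normalized to propidium iodide cell count; nearly all actives have a fitted effect of over 65% in size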;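 for activity change, negative = inhibition: cells exposed to compound for 24 hours; plate controls were DMSO for no effect and 7.5 nM rapamycin control for full effect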
Conditions: Acumen imaging; activity change, negative = inhibition: at 37.3 µM (top of the series)
Potency is the fitted concentration of half-maximal effect.

Compound | Potency | activity change, negative = inhibition [%]
Cc1cc(C)c(NC(=O)Cn2c(=O)n(Cc3ccc(C(=O)NCc4ccc5c(c4)OCO5)cc3)c(=O)c3ccccc32)c(C)c1 | 5850 nM (active) | –
CCCN(c1ccccc1CC)S(=O)(=O)c1ccc2c(c1)CC(C)N2C(=O)C1CC1 (configuration not stated) | 521 nM (active) | –
O=C(CC1(O)C(=O)N(CCc2ccccc2)c2ccc(Br)cc21)c1ccccc1O (configuration not stated) | 6560 nM (active) | –
CC(C)(C)C1CCc2c(sc(NC(=O)C3c4ccccc4Oc4ccccc43)c2C(N)=O)C1 (configuration not stated) | – | -15.3
Cc1ccc(C(=O)Nc2c(C(=O)NCc3ccc(Cl)cc3)sc3nc(C)cc(C)c23)cc1 | – | -89.8
O=S(=O)(c1cccc2cnccc12)N1CCCNCC1 | – | -7.7
CCCOCc1cc(CN2CCN(c3ccccc3OC)CC2)c(O)c2ncccc12 | – | -93.6
CCNC(=O)c1c(NC(=O)c2nc(S(=O)(=O)CC)ncc2Cl)sc2c1CCCC2 | 1310 nM (active) | –
O=C(Nc1ccc(F)c(F)c1)c1ccc(F)c(S(=O)(=O)N2CCC3(CC2)OCCO3)c1 | 10400 nM (active) | –
COC(=O)c1c(C)oc2ccc(N(C(=O)c3ccncc3)S(=O)(=O)c3ccc(OC)cc3)cc12 | 1850 nM (active) | –
COc1ccccc1C1C=C(c2ccc(Cl)cc2)Nc2nc(-c3ccc(Cl)cc3)nn21 (configuration not stated) | – | -9.46
CC1=C(C(=O)OC2CCCC2)C(c2ccccc2Cl)CC(=O)N1 (configuration not stated) | – | -10.6
COc1ccccc1N1CCN(Cc2cc(COC(C)C)c3cccnc3c2O)CC1 | 5210 nM (active) | –
COc1ccc(C(=O)N2CCN(C(=O)COc3ccc(Br)cc3)CC2)cc1OC | – | -17.7
CC(C)CCNc1nc(Nc2ccccc2)c2cnn(C)c2n1 | – | 17.1
COc1ccccc1N1CCN(C(=O)c2cnc(N3CCCCC3)c3ccccc23)CC1 | 927 nM (active) | –
Cc1ccccc1OCCn1c(=N)n(C(C)C)c2ccccc21 | 8260 nM (active) | –
CCCC(=O)OC1=CN(Cc2ccccc2)S(=O)(=O)c2ccccc21 | – | -27.1
COc1ccc(S(=O)(=O)N(Cc2nc(-c3cccc(C)c3)no2)C2CCCCC2)cc1 | – | -16.2

Compound | Potency | activity change, negative = inhibition [%]
Cc1ccc(C(=O)/C=C/c2cn(CC(O)CN3CCCCCC3)c3ccccc23)cc1 (configuration not stated) | 18500 nM (active) | –
CC(C)S(=O)(=O)c1oc(-c2ccc(F)cc2)nc1S(=O)(=O)c1ccc(F)cc1 | – | -95
COc1ccc(CCCc2nnc(SCC(=O)Nc3ccc(OC)cc3)o2)cc1 | – | 14
Cn1nc(-c2ccc(OCC(=O)Nc3ccccc3)cc2)c2ccccc2c1=O | – | -11.2
COc1ccc(S(=O)(=O)N(CCc2ccccc2)CC(=O)Nc2cccc(OC)c2)cc1 | – | -19.2
CCS(=O)(=O)c1oc(-c2ccc(F)cc2)nc1S(=O)(=O)c1ccccc1 | 369 nM (active) | –
O=C(NC1CCCCC1)/C(=C/c1ccc(Cl)cc1)NC(=O)c1ccccc1 | – | -5.63
CC(C)CCNC(=O)C(=O)Nc1c2c(nn1-c1ccc(Cl)cc1)CSC2 | 5850 nM (active) | –
COc1ccc(C)cc1NC(=O)CCNS(=O)(=O)c1cccc2nonc12 | – | 5.15
Cc1cccc(C)c1Nc1sc(C(=O)c2ccccc2)c(N)c1S(=O)(=O)c1ccccc1 | 2610 nM (active) | –
CCCCOC(=O)c1ccc(NC(=O)c2sc3nc(C)cc(C)c3c2N)cc1 | – | -72
CC(C)CCNC(=O)c1cccc(Nc2nc3ccccc3n3nnnc23)c1 | – | -88.5
O=C(Nc1ccc(Cl)cc1)c1cc(S(=O)(=O)N2CCCc3ccccc32)ccc1F | – | -18.3
Cc1ccc(NC(=O)CSc2nc(=O)cc(N)n2CCc2ccccc2)cc1 | – | -30
Fc1ccc(Nc2nc3nonc3nc2Nc2cccc(C(F)(F)F)c2)cc1 | 1850 nM (active) | –
Cc1nnc(C(=O)NC(C)(C)c2nc(C(=O)NCc3ccc(F)cc3)c(O)c(=O)n2C)o1 | – | -4.28
COc1ccc(NC(=O)CSc2c3c(nc4ccccc24)CCC3)c(OC)c1 | – | 11.1
O=C(c1ccc(CS(=O)c2ccccc2Cl)o1)N1CCN(c2cccc(Cl)c2)CC1 (configuration not stated) | 521 nM (active) | –
